Source: PubChem (several laboratories)
Most compounds without a hit are left out; they make up all but 4.3% or so of the library.
BoNT F protease: BoNT F light chain protease inhibition; actives 0.22% (n = 360,000); inhibition, % at 10 µM; Multiplex microsphere protease cleavage assay, flow cytometry; in the data active = inhibition above about 35%, passing the limit was not always enough; inconclusive = no clear call, values can overlap the other calls
BoNT-A LC inh2: BoNT A light chain protease inhibition; multiplex microsphere protease substrate cleavage, flow cytometry; inhibition, % at 10 µM; actives 0.17% (n = 360,000)
Anthrax LF prot: inhibitors of Bacillus anthracis lethal factor protease; multiplex microsphere protease cleavage assay, LF; P15917; actives 0.12% (n = 360,000); inhibition, % at 10 µM
MazEF act: activators of E. coli MazEF toxin-antitoxin RNase. P0AE70. FAM/BHQ RNA-DNA oligo cleavage fluorescence, 5 h. activation, % at 20 µM. actives 0.32% (n = 350,000). AID 504720; in the data active = activation above about 50%
Target sequence (P0AE70 whole entry, looked up): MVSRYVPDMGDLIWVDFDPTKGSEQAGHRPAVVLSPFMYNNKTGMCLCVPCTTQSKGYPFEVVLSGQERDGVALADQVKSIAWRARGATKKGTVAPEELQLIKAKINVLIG
Autofluor counter: compound fluorescence in toxin protease inhibitor counterscreen; fluorescence intensity (no concentration beside the values); compound autofluorescence counterscreen, microsphere flow cytometry; stronger effect = higher value; actives 3.1% (n = 360,000); in the data active = fluorescence intensity above about 16000; inconclusive = no clear call, values can overlap the other calls
PfHsp40 rescue: restores yeast growth despite PfHsp40 toxicity | actives 0.68% (n = 340,000) | S. cerevisiae expressing PfHsp40, growth rescue, ATP luminescence | growth rescue, % at 12.5 µM; in the data active = growth rescue above about 28%, passing the limit was not always enough; inconclusive = no clear call, values can overlap the other calls;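 also: yeast W303a lacking pdr1 and pdr3 grown in galactose medium; growth measured after three days at 30 °C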
Numbers stand for hits. Rule as the data show it, unless noted: active = inhibition above about 30%; inconclusive = no clear call, values can overlap the other calls; inactive = below that.

Screening CCOC(=O)C(=CNc1ccccc1C)C(=O)OCC returned BoNT F protease inactive, BoNT-A LC inh2 inactive, Anthrax LF prot inactive, MazEF act inactive, Autofluor counter inactive and PfHsp40 rescue inactive.
Screening CCCn1c(=O)c(C(=O)NCc2ccc(OC)c(OC)c2)c(O)c2ccccc21 returned BoNT F protease inactive, BoNT-A LC inh2 inactive, Anthrax LF prot inactive, MazEF act inactive, Autofluor counter inactive and PfHsp40 rescue 334.
Screening COCCCN1C(=O)C(CC(=O)NCc2cccc3ccccc23)CC(C(=O)N(C(C)C)C(C)C)=C1C (stereo unspecified) returned BoNT F protease inactive, BoNT-A LC inh2 inactive, Anthrax LF prot inactive and Autofluor counter inactive.
COc1ccc(N2CCN(C(=O)CCC(=O)N3Cc4ccccc4Oc4ncccc43)CC2)cc1 was read as BoNT F protease inactive, BoNT-A LC inh2 inactive, Anthrax LF prot inactive, MazEF act inactive, Autofluor counter inactive and PfHsp40 rescue inactive.
For C#CCOCCOCCOCCNc1nc(N2CCN(C(=O)CCCCCCCCCCNC(=O)[C@@H](CCSC)n3cc(CCO)nn3)CC2)nc(N2CCN(C(=O)CCCCCCCCCCNC(=O)[C@H](CO)n3cc(CCCCCN)nn3)CC2)n1 the results were BoNT F protease inactive, BoNT-A LC inh2 inactive, Anthrax LF prot inactive, MazEF act inactive, Autofluor counter inactive and PfHsp40 rescue 85.
Cc1cc(OCc2nn[nH]n2)c2c3c(c(=O)oc2c1)CCC3 was read as BoNT F protease inactive, BoNT-A LC inh2 inactive, Anthrax LF prot inactive, MazEF act inactive, Autofluor counter 19295 and PfHsp40 rescue inactive.
Screening Cn1ccnc1Sc1nnnn1-c1ccccc1 returned BoNT F protease inactive, BoNT-A LC inh2 inactive, Anthrax LF prot inactive, MazEF act inactive, Autofluor counter 20712 and PfHsp40 rescue inactive.
Screening COc1ccc(CNC(=O)CN(Cc2ccc(OC)cc2)C(=O)CCC(=O)Nc2nccs2)cc1 returned BoNT F protease inactive, BoNT-A LC inh2 inactive, Anthrax LF prot inactive, MazEF act inactive, Autofluor counter inactive and PfHsp40 rescue inactive.
Screening Cc1cccc(NC(=O)/C(=C\c2cccs2)NC(=O)c2ccccc2)c1 returned BoNT F protease inactive, BoNT-A LC inh2 inactive, Anthrax LF prot inactive, MazEF act 59, Autofluor counter inactive and PfHsp40 rescue inactive.
Screening COc1ccc(CNCC(O)(c2ccc(Cl)cc2)c2ccc(Cl)cc2)cc1 returned BoNT F protease inactive, BoNT-A LC inh2 inactive, Anthrax LF prot inactive, MazEF act inactive, Autofluor counter 21174 and PfHsp40 rescue inactive.
For CCOC(=O)COc1ccc(Oc2nc(C)cc(OC)n2)nn1 the results were BoNT F protease inactive, BoNT-A LC inh2 inactive, Anthrax LF prot inactive, MazEF act inactive, Autofluor counter 21448 and PfHsp40 rescue inactive.
CC(C)(C)c1ccc(OCCNC(=O)Cc2ccc(F)cc2)cc1 was read as BoNT F protease inactive, BoNT-A LC inh2 inactive, Anthrax LF prot inactive, MazEF act inactive, Autofluor counter inactive and PfHsp40 rescue inactive.
`O=C(NNC(=O)c1cc(Cl)ccc1O)c1ccc(NS(=O)(=O)c2cccs2)cc1` gave MazEF act inactive and PfHsp40 rescue 351.
CC(=O)N1CCN(C(c2ccccc2)c2ccccc2)CC1 was read as BoNT-A LC inh2 inactive, Anthrax LF prot inactive, MazEF act inactive and PfHsp40 rescue inactive.
`COc1ccc(CNCC(O)(c2ccc(F)cc2)c2ccc(F)cc2)cc1OC` gave BoNT F protease inactive, BoNT-A LC inh2 inactive, Anthrax LF prot inactive, MazEF act inactive, Autofluor counter inactive and PfHsp40 rescue inactive.
`CCC(CC)C(=O)Nc1cccc(C(=O)Nc2ccc(S(=O)(=O)Nc3ccc(C)cc3)cc2)c1` gave BoNT F protease inactive, BoNT-A LC inh2 inactive, Anthrax LF prot inactive, MazEF act inactive, Autofluor counter 22769 and PfHsp40 rescue inactive.
Screening Cn1c(SCc2ccccc2Cl)nnc1-c1cnccn1 returned BoNT F protease inactive, BoNT-A LC inh2 inactive, Anthrax LF prot inactive, MazEF act inactive, Autofluor counter inactive and PfHsp40 rescue inactive.
For COC(=O)c1ccc2nc(C3CCCCC3)c(Cc3ccc(OC)cc3C)n2c1 the results were BoNT F protease inactive, BoNT-A LC inh2 inactive, Anthrax LF prot inactive and Autofluor counter inactive.
For COc1ccc(C2C(C(=O)Nc3cccnc3)=C(C)Nc3nc(-c4cccs4)nn32)cc1 (stereo unspecified) the results were BoNT F protease inactive, BoNT-A LC inh2 inactive, Anthrax LF prot inactive, MazEF act inactive, Autofluor counter 21944 and PfHsp40 rescue inactive.
Cc1ccc(OCCNC(=O)Cn2cnc3c(=O)n(C)c(=O)n(C)c32)cc1C was read as BoNT F protease inactive, BoNT-A LC inh2 inactive, Anthrax LF prot inactive, MazEF act inactive, Autofluor counter 22531 and PfHsp40 rescue inactive.
For CC1CCN(C(=S)c2ccc(O)cc2)CC1 the results were BoNT F protease inactive, BoNT-A LC inh2 inactive, Anthrax LF prot inactive, MazEF act inactive, Autofluor counter 22756 and PfHsp40 rescue inactive.
`COc1cc(C(=O)NCCOc2ccc(C)c(C)c2)cc(OC)c1OC` gave BoNT F protease inactive, BoNT-A LC inh2 inactive, Anthrax LF prot inactive, MazEF act inactive, Autofluor counter inactive and PfHsp40 rescue inactive.
O=C(Nc1ccc(F)c(F)c1)C1CCN(S(=O)(=O)c2cccc3nonc23)CC1 was read as BoNT F protease inactive, BoNT-A LC inh2 inactive, Anthrax LF prot inactive, MazEF act inactive, Autofluor counter inactive and PfHsp40 rescue inactive.
`Cc1nn(Cc2ccc(Cl)cc2)c(C)c1NC(=O)c1noc2c1CCCCC2` gave BoNT F protease inactive, BoNT-A LC inh2 inactive, Anthrax LF prot inactive, MazEF act inactive, Autofluor counter inactive and PfHsp40 rescue inactive.
`CN(C)c1ccc(C(O)c2cc3ccccc3s2)cc1` (stereo unspecified) gave BoNT F protease inactive, BoNT-A LC inh2 inactive, Anthrax LF prot inactive, MazEF act inactive, Autofluor counter inactive and PfHsp40 rescue inactive.
Screening O=C(O)c1ccc2c(c1)C(c1ccccc1)OC2=O (stereo unspecified) returned BoNT F protease inactive, BoNT-A LC inh2 inactive, Anthrax LF prot inactive, MazEF act inactive, Autofluor counter 16408 and PfHsp40 rescue inactive.
`CC1(C)Cc2c(sc3nc(-c4cc5ccccc5o4)n(N)c(=O)c23)CO1` gave BoNT F protease inactive, BoNT-A LC inh2 inconclusive, Anthrax LF prot inactive, MazEF act inactive, Autofluor counter 21859 and PfHsp40 rescue inactive.
`Cn1c(=O)[nH]c(=O)c2c1nc(Br)n2CCCSc1nc2ccccc2o1` gave BoNT F protease inactive, BoNT-A LC inh2 inconclusive, Anthrax LF prot inactive, MazEF act inactive, Autofluor counter 17409 and PfHsp40 rescue inactive.
For CC12CCC(=O)N1C(C(=O)NNC(=O)c1ccc(Br)cc1)CS2 (stereo unspecified) the results were BoNT F protease inactive, BoNT-A LC inh2 inactive, Anthrax LF prot inactive, MazEF act inactive, Autofluor counter inactive and PfHsp40 rescue inactive.
`O=C(C[C@@H]1C/C=C\CCC(=O)O[C@H](c2ccccc2)CNC1=O)N[C@H](CO)Cc1ccccc1` gave BoNT F protease inactive, BoNT-A LC inh2 inactive, Anthrax LF prot inactive, MazEF act inactive, Autofluor counter inactive and PfHsp40 rescue inactive.
O=C(O)c1ccc(NC(=O)c2cn(-c3ccccc3)nc2-c2ccc(Br)cc2)cc1 was read as BoNT F protease inactive, BoNT-A LC inh2 inactive, Anthrax LF prot inactive, MazEF act inactive, Autofluor counter inactive and PfHsp40 rescue 69.
